Data on 93 compounds can be found in PubChem BioAssay AID504408 (Broad Institute, 2011).

Out of some 300,000 compounds screened, about 5,200 (1.7%) were called active.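 Rule for the calls: active = mean replicate activation of at least 50% with a set share of replicates each reaching 50%; inconclusive = only one of those two conditions met; inactive = mean below 50% and too few replicates reaching it.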 Shown is part of a subset that was picked to be rich in actives.

A short description of the experiment: HSF-1 activators, primary screen, NIH3T3-HGL cells, MG132 stress, luminescence, single point (AID 504408).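 Note: 0% = median of the neutral control wells and 100% = twice that signal.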 Conditions: NIH3T3-HGL HSF-1 luciferase reporter, MG132, 8 h; at 9 µM; stronger effect = higher value; 100% = twice DMSO control signal. For orientation: A reporter such as luciferase makes a cellular process visible.
For `CCc1nnc(NS(=O)(=O)c2ccc(NC(=O)c3cccc(OC(F)(F)C(F)F)c3)cc2)s1`, the activation was -15.3% (inactive).
The value for `O=C(O)C(c1ccccc1)N1C(=O)/C(=C\c2ccc(-c3cccc(Cl)c3)o2)SC1=S` (stereo not drawn) was -2.76% (inactive); that for `CC(=O)Nc1ccc(-c2csc(NC(=O)Nc3ccccc3)n2)cc1` was -8.14% (inactive); that for `CC1=NOC(=O)/C1=C\c1ccccc1` was 54.7% (active).
As to `COCCOC(=O)C1=C(C)N=c2s/c(=C\c3cccs3)c(=O)n2C1c1cccs1` (stereo not drawn), the activation is 20% (inactive).
On to `O=C(c1ccc(Cl)cc1)c1cnc(Nc2ccccc2)s1`, for which the activation was 34.7% (inactive).
In the case of `COc1ccccc1/C=N/Nc1nc(C)c(C(C)=O)s1`, the activation is 55.9% (active).
Consider `Cc1ccc(C)c(OCC(=O)N2CCN(C(=O)c3ccco3)CC2)c1`, for which the activation is 17% (inactive).
For the compound `O=C(NCc1cccnc1)c1cc(S(=O)(=O)N2CCOCC2)c(Cl)cc1Cl`, the activation was -12.2% (inactive).
As to `CCC(C)c1ccccc1N1CC(C(=O)N2CCN(S(=O)(=O)c3ccc(F)cc3)CC2)CC1=O` (stereo not drawn), the activation is 7.61% (inactive).
To `COc1ccc(C2=NN(C(=O)CSc3nc(=O)n4ccc(C)cc4n3)C(c3ccc(C)cc3)C2)cc1` (stereo not drawn) belongs 9.37% (inactive).
The value for `CN(c1cccc(NC(=O)c2ccc(CN3CCc4ccccc4C3)cc2)c1)S(C)(=O)=O` was 21.2% (inactive); that for `Cc1cc(C)c(-c2c(O)c3ccccc3n(C)c2=O)c(C)c1` was -9.47% (inactive); that for `CCOC(=O)C(C(=O)OCC)C(C#N)c1ccccc1` (stereo not drawn) was 14.7% (inactive).
The value for `O=S(=O)(Nc1ccc(-c2ccc(N3CCOCC3)nn2)cc1)c1cc(Cl)ccc1Cl` was 12.9% (inactive); that for `Cc1ccc(-c2csc(-c3c[nH]c4ccccc34)n2)cc1` was 62% (active).
For the compound `Cc1cc(C)nc(SCC(=O)c2ccc(Cl)cc2)n1`, the activation was -1.86% (inactive).
On to `COc1ccc(CCNC(=O)C(=O)NCC2CCCN2S(=O)(=O)c2cccs2)cc1OC` (stereo not drawn), for which the activation was -2.01% (inactive).
The value for `O=C(NC1CCCCC1)c1ccc(-c2ccc(Cl)cc2)o1` was 67.1% (active); that for `CCOC(=O)N1CCN(C(=O)c2ccc3c(c2)N(Cc2ccc(C)cc2)CCS3)CC1` was 9.82% (inactive).
To `COc1ccccc1N1CCN(S(=O)(=O)c2ccc(Cl)cc2)CC1` belongs 4.97% (inactive).
The value for `O=C(NCCCNc1ccc([N+](=O)[O-])cc1Cl)c1ccccc1F` was -9.78% (inactive); that for `O=C(Nc1ccc(F)cc1)c1cc2c(s1)CCCC2` was 91.6% (active); that for `O=[N+]([O-])c1cccc(C=NN=Cc2ccccc2O)c1` was -25.2% (inactive).
On to `Cc1cc(CO)nn1-c1ccc([N+](=O)[O-])cc1`, for which the activation was -10.6% (inactive).
To `COc1ccc(CNC(=O)CNC(=O)c2sc3ccccc3c2Cl)cc1OC` belongs 5.99% (inactive); to `Cc1nc(-c2ccc(F)cc2)c(CC(=O)Nc2cc(S(=O)(=O)N3CCCCC3)ccc2C)s1`, 44.2% (inactive).
The value for `O=C(Cc1ccc(Br)cc1)NCCc1ccccc1` was 18.4% (inactive); that for `COc1ccc(-c2cc(C(=O)N(C)CC(=O)Nc3ccccc3Cl)c3ccccc3n2)cc1OC` was -23.1% (inactive).
`CCOC(=O)N1CCN(C(=O)COc2ccc3oc4c(c3c2)CCCC4)CC1`: the activation is -4.2% (inactive).
On to `CCC(C)N(C(=O)CSc1ncnc2c1cnn2-c1ccccc1)C1CCS(=O)(=O)C1` (stereo not drawn), for which the activation was -5.54% (inactive).
On to `O=C(COc1ccccc1Cl)Nc1ccccc1C(=O)NC1CC1`, for which the activation is -14.4% (inactive).
To `Cc1ccc2nc(SCC(=O)NC3CCCC3)[nH]c2c1` belongs 7.63% (inactive).
For the compound `O=C(CSc1ccccn1)N1CCN(S(=O)(=O)c2ccc(Cl)cc2)CC1`, the activation was 9.98% (inactive).
The value for `CC(=C/c1ccccc1)/C=N/NC(=O)c1cc(C)oc1C` was 32% (inactive); that for `CCOc1cccc(/C=C/c2ccc3ccccc3n2)c1OC(C)=O` was 132% (active); that for `O=C(CSc1nnc2scc(-c3ccc(F)cc3)n12)NCc1ccco1` was -1.83% (inactive).
`O=C(NCc1ccco1)c1sc2cccc(F)c2c1Cl`: the activation is 27.8% (inactive).
For `CCCNC(=O)c1cnc(-c2ccccc2)nc1-c1ccccc1`, the activation was 23.9% (inactive).
Regarding `CSc1ccc(/C=N/NC(=O)c2cccc(Cl)c2)cc1`, the activation was 80.3% (active).
As to `Cc1c(C(=O)OCC(=O)N2CCCC2=O)oc2ccccc12`, the activation was 16.8% (inactive).
To `Cc1cccc(NC(=O)C2CCCN(C(=O)NCc3ccccc3)C2)c1C` (stereo not drawn) belongs 23.5% (inactive); to `CN1C(=O)c2ccc(C(=O)Nc3ccc(Br)cn3)cc2C1=O`, -4.17% (inactive).
To `Cc1ccc(S(=O)(=O)N2CCN(C(=O)c3ccccc3-c3nc4ccccc4s3)CC2)c(C)c1` belongs -2.98% (inactive).
As to `CC1CCCCC1NC(=O)c1cc(=O)[nH]c2ccccc12` (stereo not drawn), the activation was 1.85% (inactive).
To `CC(Oc1ccc(Cl)cc1)C(=O)Nc1ncccn1` (stereo not drawn) belongs 9.27% (inactive); to `CCCN(CCC)c1nc2c(C)cccn2c(=O)c1/C=C1/SC(=S)N(Cc2ccco2)C1=O`, 99% (active); to `O=C(N/N=C/c1cc(Br)c(O)c([N+](=O)[O-])c1)C(O)(c1ccccc1)c1ccccc1`, 3.81% (inactive).
The value for `O=S(=O)(Nc1cccc(-c2ccc(N3CCOCC3)nn2)c1)c1ccc(Cl)c(Cl)c1` was 5.14% (inactive); that for `COc1cc2c(cc1OC)C(Cc1cc(OC)c(OC)cc1[N+](=O)[O-])=NCC2` was -5.53% (inactive); that for `COc1ccc(/C=N/Nc2ccccc2C(=O)O)cc1` was 12.9% (inactive).
The value for `COc1ccc2c(c1OC)C(=O)OC2Nc1nc(-c2ccccc2)cs1` (stereo not drawn) was 139% (active).
On to `Cc1ccc2c(=O)cc(C(=O)NCCc3ccc(S(N)(=O)=O)cc3)oc2c1C`, for which the activation is 62.8% (active).
As to `O=C(Nc1cccc2c1CCCC2)c1ccc(F)cc1`, the activation is -3.19% (inactive).
As to `O=C(Nn1c(-c2ccccc2)nc2ccccc2c1=O)c1ccc([N+](=O)[O-])cc1`, the activation is 19.1% (inactive).
For `COc1ccccc1NS(=O)(=O)c1ccc(C)c(C(=O)NCC(c2ccco2)N(C)C)c1` (stereo not drawn), the activation was -1.37% (inactive).
As to `COc1cc2ccccc2cc1C(=O)Nc1ccc(N2CCOCC2)cc1`, the activation was 4.47% (inactive).
As for `COc1ccc(C(=O)Oc2ccc(-c3nnco3)cc2)cc1S(=O)(=O)N1CCOCC1`, the activation was 7.88% (inactive).
To `COc1ccc(C(=O)OCC(=O)c2ccc(Cl)s2)c(OC)c1OC` belongs 3.84% (inactive); to `CNC(=O)CSc1nnc(CCc2ccccc2)n1-c1ccccc1`, -1.82% (inactive); to `O=c1c(-c2cccc(Cl)c2)c[nH]n1-c1ccccc1`, 7.2% (inactive).
For `CC1CCC(NC(=O)CNC(=O)c2ccc3ccccc3c2)CC1` (stereo not drawn), the activation was 26.1% (inactive).
Regarding `CC(=O)Cn1ncc(N2CCOCC2)c(Br)c1=O`, the activation was -14.8% (inactive).
Take `CCCCOC(=O)c1[nH]c(C)c(C(=O)OC)c1C`: the activation was 52.3% (active).
Regarding `CCSc1nnc(-c2cc3c(s2)-c2ccccc2CC3)o1`, the activation is 51.8% (active).
Turning to `Cc1nnc(N/N=C/c2cccs2)[nH]c1=O`, the activation was -4.02% (inactive).
As to `CC(C)(C)C(=O)COC(=O)c1cc(S(=O)(=O)N2CCCCC2)ccc1N1CCOCC1`, the activation was -1.57% (inactive).
To `Cc1ccc2cc(C)c(N3CCN(c4ccc(F)cc4)CC3)nc2c1` belongs 5.08% (inactive); to `c1c2c(cc3sc(N4CCCCC4)nc13)OCCO2`, -56.8% (inactive); to `CCOC(=O)C1=C(C)N=c2s/c(=C\C(=O)OC)c(=O)n2C1c1ccc(OC)cc1` (stereo not drawn), 61.6% (active).
Consider `Cc1ccc(C)c(-c2nnc(NC(=O)CS(=O)(=O)c3ccccc3)o2)c1`, for which the activation is -10.1% (inactive).
On to `COc1ccc(O[C@H]2C=C[C@@H](c3ccccc3)O[C@@H]2CO/N=C/C[C@@H]2C=C[C@H](OC(C)=O)[C@@H](COC(C)=O)O2)cc1`, for which the activation is -4.12% (inactive).
On to `O=C(Nc1ccc(NC(=O)c2ccco2)c(Cl)c1)c1cccc([N+](=O)[O-])c1`, for which the activation was 0.794% (inactive).
Consider `Cc1ccc(NC(=S)Nc2ncccc2C)c(C)c1`, for which the activation is 56.7% (active).
To `O=S(=O)(NCCCc1ccccc1)c1ccc(Br)cc1` belongs 11.6% (inactive).
Turning to `O=C(O)c1cc(Cl)c(Cl)cc1C(=O)Nc1cccc2ncccc12`, the activation was 56.4% (active).
In the case of `COc1ccc2[nH]c(=O)c(-c3noc(-c4ccc(F)cc4)n3)cc2c1`, the activation was 25.7% (inactive).
Consider `O=[N+]([O-])c1ccccc1/C=C/CN1CCC(O)CC1`, for which the activation was -18.5% (inactive).
On to `Cc1ccc(NC(=O)CSc2cccc3cccnc23)c(C)c1`, for which the activation is 4.2% (inactive).
The value for `COc1ccc(OC)c(CNC(=O)CCc2nc(-c3cccs3)no2)c1` was -8.19% (inactive); that for `O=C(CN1C(=O)NC2(CCCC2)C1=O)OCCOc1ccc(F)cc1` was 3.21% (inactive); that for `Cc1ccccc1-n1nnc2c(=O)oc3ccccc3c21` was 105% (active).
With `COc1ccc(CCNc2nc(-c3cccc(NC(C)=O)c3)cs2)cc1OC`, the activation is -4.33% (inactive).
Take `CCCCn1c(N)c(N(CCOC)C(=O)c2cccc(OCc3ccccc3)c2)c(=O)[nH]c1=O`: the activation is -6.35% (inactive).
For the compound `Cc1ccccc1NC(=O)C(C)OC(=O)CCC(=O)N(CC(C)C)c1c(N)n(CC(C)C)c(=O)[nH]c1=O` (stereo not drawn), the activation was -9.04% (inactive).
For the compound `COC(=O)c1cc(NC(=O)Cc2ccccc2[N+](=O)[O-])ccc1Cl`, the activation is -11.7% (inactive).
Take `CC1(c2nnc(Cc3ccccc3)o2)CC(c2ccccc2F)=NO1` (stereo not drawn): the activation is 4.53% (inactive).
`COc1ccc(C(=O)Nc2c(Cl)cc(Cl)cc2C(=O)N2CCC(C)CC2)cc1`: the activation was 18% (inactive).
For the compound `CCC(c1nnnn1Cc1ccco1)N(Cc1cc2cc(OC)ccc2[nH]c1=O)C1CCCCC1` (stereo not drawn), the activation was 136% (active).
As for `Cn1nc(C(F)(F)F)cc1C(=O)O`, the activation is 15.5% (inactive).
The value for `CCOc1cc(C(=O)Nc2ccc(S(=O)(=O)Nc3cnc4ccccc4n3)cc2)cc(OCC)c1OCC` was 9.73% (inactive).
Take `COc1ccc(-c2nc3ccccc3c(=O)n2CCc2ccc(O)cc2)cc1`: the activation was 29.5% (inactive).
Consider `CCOC(=O)c1cccc(NC(=O)CCOc2ccccc2)c1`, for which the activation was 9.76% (inactive).
